Source: PubChem BioAssay (Tox21)
“And” between values parts separate entries of the source, which are not always exact repeats. Equal values may be shown once. Results filed as inconclusive are left out. A call without a number means that no potency is given here. The source made the active and inactive calls. Unless noted, the call rests on the fitted dose curve; in most records, active means well fitted curve in the direction sought with a large enough effect in the repeat runs; inconclusive means weak or mixed curves; inactive means no such curve, though single readings can be large; an effect the other way counts as inactive or inconclusive.

Legend:
[1] = qHTS assay to identify small molecule antagonists of the glucocorticoid receptor (GR) signaling pathway - cell viability counter screen (AID 720693); further: nearly all actives have a fitted effect of over 55% in size
[2] = qHTS assay for identifying genotoxic compounds that show differential cytotoxicity against isogenic chicken DT40 cell lines with known DNA damage response pathways - Rad54/Ku70 mutant cell line (AID 743015); further: nearly all actives have a fitted effect of over 60% in size; further: potency means the concentration at half of the fitted maximal effect
[3] = qHTS assay to identify small molecule antagonists of the androgen receptor (AR) signaling pathway - cell viability counter screen (AID 743033; further: nearly all actives have a fitted effect of over 45% in size; further: potency means the concentration at half of the fitted maximal effect)
[4] = qHTS assay to identify small molecule antagonists of the androgen receptor (AR) signaling pathway using the MDA cell line - cell viability counter screen (AID 743041; further: nearly all actives have a fitted effect of over 45% in size; further: potency means the concentration at half of the fitted maximal effect)
Outline: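 R1881-driven MDA-kb2 AR-luc cells, 3,000/well, were dosed with library compounds for 16 h; cell health came from CellTiter-Fluor fluorescence in the reporter wells.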

[5] = qHTS assay to identify small molecule antagonists of the thyroid receptor (TR) signaling pathway - cell viability counter screen (AID 743064); further: nearly all actives have a fitted effect of over 50% in size; further: potency means the concentration at half of the fitted maximal effect
Outline: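 CellTiter-Fluor readout, 30 min at 37 °C/5% CO2, following 23.5 h incubation of GH3.TRE-Luc cells with test compound and 1 nM T3 (final).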

[6] = qHTS assay to identify small molecule antagonists of the thyroid receptor (TR) signaling pathway (AID 743065); further: series mostly up to about 70 µM; nearly all actives have a fitted effect of over 55% in size
Outline: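 Antagonism measured as loss of luciferase signal in GH3 cells stably carrying a TRE-luciferase reporter, co-treated with compound and T3 (1 nM final) for 23.5 h at 37 C. Viability was read in the same well by CellTiter-Fluor.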

[7] = tested on: thyroid hormone receptor (rat, GH3 cells); test: qHTS assay to identify small molecule agonists of the thyroid receptor (TR) signaling pathway (AID 743066; calls by dose curve)
[8] = biological target: Estrogen receptor (Homo sapiens) (UniProt P03372); test: qHTS assay to identify small molecule antagonists of the estrogen receptor alpha (ER-alpha) signaling pathway (AID 743069; active means well fitted curve in the direction sought with a large enough effect in the signal ratio in the repeat runs, not every such curve was filed as active; the % refers to the signal ratio)
Outline: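 Compound effects are measured against 17beta-estradiol stimulation in HEK293 cells with a UAS-controlled beta-lactamase reporter for ER-alpha. Exposure lasts 18 hr at 37C; LiveBLAzer B/G FRET substrate follows for 2 hr at room temperature.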

[9] = qHTS assay to identify small molecule antagonists of the estrogen receptor alpha (ER-alpha) signaling pathway - cell viability counter screen (AID 743074; calls by dose curve;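 further: HEK293 cells carrying ER-alpha-UAS-bla reporter stimulated with 17beta-estradiol; nearly all actives have a fitted effect of over 45% in size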)
[10] = biological target: Estrogen receptor (Homo sapiens) (UniProt P03372); test: qHTS assay to identify small molecule agonists of the estrogen receptor alpha (ER-alpha) signaling pathway (AID 743075; calls by dose curve; further: potency means the concentration at half of the fitted maximal effect)
[11] = biological target: Estrogen receptor (Homo sapiens) (UniProt P03372); test: qHTS assay to identify small molecule agonists of the estrogen receptor alpha (ER-alpha) signaling pathway using the BG1 cell line (AID 743079); further: nearly all actives have a fitted effect of over 20% in size; further: potency means the concentration at half of the fitted maximal effect
[12] = qHTS assay to identify small molecule antagonists of the estrogen receptor alpha (ER-alpha) signaling pathway using the BG1 cell line (AID 743080; calls by dose curve;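 further: BG1 cells stimulated with 17beta-estradiol alongside compound; series mostly up to about 70 µM; nearly all actives have a fitted effect of over 25% in size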)
Outline: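 Endogenous full-length ER-alpha in BG1-Luc-4E2 cells drives a stably integrated 4×ERE luciferase gene; compounds were tested against 17beta-estradiol over 21.5 h, with luminescence and multiplexed viability fluorescence recorded.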

[13] = qHTS assay to identify small molecule antagonists of the estrogen receptor alpha (ER-alpha) signaling pathway using the BG1 cell line - cell viability counter screen (AID 743081);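 further: compound given together with 17beta-estradiol as the ER stimulus; nearly all actives have a fitted effect of over 45% in size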; further: potency means the concentration at half of the fitted maximal effect
Aromatase (Homo sapiens) = Aromatase (Homo sapiens) (UniProt P11511); test: qHTS assay to identify aromatase inhibitors (AID 743083); further: series mostly up to about 70 µM; nearly all actives have a fitted effect of over 55% in size
[14] = qHTS assay for identifying genotoxic compounds that show differential cytotoxicity against isogenic chicken DT40 cell lines with known DNA damage response pathways - Rev3 mutant cell line (AID 743014); further: nearly all actives have a fitted effect of over 55% in size; further: potency means the concentration at half of the fitted maximal effect
[15] = biological target: Androgen receptor (Homo sapiens) (UniProt P10275); test: qHTS assay to identify small molecule antagonists of the androgen receptor (AR) signaling pathway (AID 743035; active means well fitted inhibition curve with a large enough effect in the signal ratio in the repeat runs, not every such curve was filed as active; the % refers to the signal ratio)
Outline: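 HEK293 cells stably carrying UAS-beta-lactamase reporter, 2,000/well, given compounds plus R1881 agonist and incubated 16 h at 37C. LiveBLAzer B/G FRET substrate then added for 2 h at room temperature before fluorescence reading.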

[16] = biological target: Androgen receptor (Homo sapiens) (UniProt P10275); test: qHTS assay to identify small molecule agonists of the androgen receptor (AR) signaling pathway (AID 743036; active means well fitted activation curve with a large enough effect in the signal ratio in the repeat runs, with a control signal flat, not every such curve was filed as active; the % refers to the signal ratio)
Outline: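 Following a 4 h settling period, AR-UAS-bla HEK293 cells were dosed with compounds for 16 h at 37C. A 2 h room-temperature incubation with LiveBLAzer B/G FRET substrate preceded the fluorescence measurement.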

[17] = biological target: Androgen receptor (Homo sapiens) (UniProt P10275); test: qHTS assay to identify small molecule agonists of the androgen receptor (AR) signaling pathway using the MDA cell line (AID 743040; further: nearly all actives have a fitted effect of over 20% in size)
Outline: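 After a 5 h incubation at 37C and 0% CO2, MDA-kb2 reporter cells were dosed with compounds in DMSO and kept 16 h under the same conditions. Luciferase activity was then read as luminescence with ONE-Glo.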

[18] = biological target: Androgen receptor (Homo sapiens) (UniProt P10275); test: qHTS assay to identify small molecule antagonists of the androgen receptor (AR) signaling pathway using the MDA cell line (AID 743042; further: nearly all actives have a fitted effect of over 55% in size)
Outline: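 Antagonist mode: compounds plus R1881 agonist added to MDA-kb2 AR-luc cells, incubated 16 h at 37C. Luciferase reporter luminescence quantified, with multiplexed CellTiter-Fluor readout for cell viability.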

Estrogen receptor (Homo sapiens), sequence (P03372 whole entry, looked up): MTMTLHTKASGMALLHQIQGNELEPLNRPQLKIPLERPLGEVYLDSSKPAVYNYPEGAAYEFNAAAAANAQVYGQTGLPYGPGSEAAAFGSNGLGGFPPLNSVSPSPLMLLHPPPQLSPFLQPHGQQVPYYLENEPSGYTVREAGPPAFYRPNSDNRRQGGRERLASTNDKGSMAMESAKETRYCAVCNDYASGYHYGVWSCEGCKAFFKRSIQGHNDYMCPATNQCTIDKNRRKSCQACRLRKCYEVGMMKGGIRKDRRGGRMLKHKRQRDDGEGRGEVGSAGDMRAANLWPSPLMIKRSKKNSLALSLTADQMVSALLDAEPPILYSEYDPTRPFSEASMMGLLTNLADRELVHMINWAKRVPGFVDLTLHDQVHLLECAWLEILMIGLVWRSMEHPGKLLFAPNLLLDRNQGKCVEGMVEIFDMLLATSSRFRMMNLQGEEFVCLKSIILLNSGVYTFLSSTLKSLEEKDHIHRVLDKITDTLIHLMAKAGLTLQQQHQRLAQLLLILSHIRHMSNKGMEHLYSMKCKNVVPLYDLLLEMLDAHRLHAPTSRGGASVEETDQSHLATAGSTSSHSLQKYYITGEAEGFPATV
Aromatase (Homo sapiens), sequence (P11511 whole entry, looked up): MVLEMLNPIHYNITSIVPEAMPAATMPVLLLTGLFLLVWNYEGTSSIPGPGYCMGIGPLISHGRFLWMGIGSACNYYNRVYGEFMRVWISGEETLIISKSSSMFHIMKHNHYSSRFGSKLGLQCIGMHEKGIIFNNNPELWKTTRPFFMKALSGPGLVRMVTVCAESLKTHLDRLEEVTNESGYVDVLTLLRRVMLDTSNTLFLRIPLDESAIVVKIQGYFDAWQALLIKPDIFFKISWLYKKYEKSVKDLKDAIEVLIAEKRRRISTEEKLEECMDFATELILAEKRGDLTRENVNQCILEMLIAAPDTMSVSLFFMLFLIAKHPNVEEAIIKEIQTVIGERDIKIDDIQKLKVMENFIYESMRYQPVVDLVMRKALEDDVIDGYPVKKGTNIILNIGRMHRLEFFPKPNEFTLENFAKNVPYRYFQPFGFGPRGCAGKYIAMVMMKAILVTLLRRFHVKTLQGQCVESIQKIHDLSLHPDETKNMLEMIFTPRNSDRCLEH
Androgen receptor (Homo sapiens), sequence (P10275 whole entry, looked up): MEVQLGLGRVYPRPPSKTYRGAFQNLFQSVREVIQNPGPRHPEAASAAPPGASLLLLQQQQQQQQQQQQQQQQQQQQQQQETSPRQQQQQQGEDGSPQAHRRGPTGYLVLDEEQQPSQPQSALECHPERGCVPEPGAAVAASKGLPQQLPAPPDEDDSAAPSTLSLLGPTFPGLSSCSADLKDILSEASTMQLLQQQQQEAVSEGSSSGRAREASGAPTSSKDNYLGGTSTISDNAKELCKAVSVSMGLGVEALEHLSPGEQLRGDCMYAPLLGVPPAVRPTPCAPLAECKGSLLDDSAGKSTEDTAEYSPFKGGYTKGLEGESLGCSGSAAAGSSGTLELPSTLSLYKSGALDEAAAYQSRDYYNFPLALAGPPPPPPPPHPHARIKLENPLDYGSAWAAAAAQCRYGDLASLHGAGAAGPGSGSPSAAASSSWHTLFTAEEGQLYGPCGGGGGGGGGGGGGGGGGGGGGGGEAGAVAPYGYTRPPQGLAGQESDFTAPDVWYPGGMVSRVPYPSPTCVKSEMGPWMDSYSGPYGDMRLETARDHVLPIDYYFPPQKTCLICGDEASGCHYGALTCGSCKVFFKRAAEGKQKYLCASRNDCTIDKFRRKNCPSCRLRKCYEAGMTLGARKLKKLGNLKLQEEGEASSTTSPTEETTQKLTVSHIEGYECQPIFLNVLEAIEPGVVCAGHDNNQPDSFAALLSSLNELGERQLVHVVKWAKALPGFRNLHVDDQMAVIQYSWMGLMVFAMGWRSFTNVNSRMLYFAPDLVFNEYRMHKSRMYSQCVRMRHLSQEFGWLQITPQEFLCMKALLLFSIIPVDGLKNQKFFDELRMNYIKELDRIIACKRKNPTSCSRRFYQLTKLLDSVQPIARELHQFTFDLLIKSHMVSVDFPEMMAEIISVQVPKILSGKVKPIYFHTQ

Structure (SMILES) | outcome [1] | Potency [2] | Potency [3] | Potency [4] | Potency [5] | Potency [6] | outcome [7] | outcome [8] | outcome [9] | Potency [10] | Potency [11] | outcome [12] | Potency [13] | Potency (Aromatase (Homo sapiens)) | Potency [14] | outcome [15] | outcome [16] | Potency [17] | Potency [18]
CCOC(=O)C(=O)OCC | inactive | inactive | inactive | inactive | inactive | inactive | inactive | inactive | inactive | inactive | inactive | inactive | inactive | inactive |  |  |  |  | 
CC(=O)CC(C)(C)C1CCCCC1 | inactive | inactive | inactive | inactive | inactive | inactive | inactive | inactive | inactive | inactive | inactive | inactive | inactive | inactive |  |  |  |  | 
c1ccc([C@H]2CN3CCSC3=N2)cc1 | inactive |  |  | inactive | inactive | inactive | inactive | inactive | inactive | 0.0601 µM [fluorescent] (active) | 11.9 µM (active) | inactive | inactive | inactive |  |  |  |  | 
NCCCNCCSP(=O)(O)O | inactive | inactive |  | inactive | inactive |  | inactive | inactive | inactive | inactive | inactive | inactive | inactive | inactive | inactive |  |  |  | 
FC1(F)C(F)(F)C(F)(F)C2(F)C(F)(F)C(F)(F)C(F)(F)C(F)(F)C2(F)C1(F)F (stereo not drawn) | inactive | 21.1 µM (active) | inactive | inactive | inactive | inactive | inactive | inactive | inactive | inactive | inactive | inactive | inactive | inactive |  | inactive | inactive | inactive | inactive
O=C(CCCN1CCN(c2ccccn2)CC1)c1ccc(F)cc1 | inactive |  | inactive | inactive | inactive | inactive | inactive |  | inactive |  |  |  | inactive | inactive |  |  |  |  | 
CN(C)CCCN1c2ccccc2CCc2ccc(Cl)cc21 | inactive | 9.44 µM (active) and 7.7 µM (active) | 24.5 µM (active) | 48.6 µM (active) | 10.6 µM (active) and 10.9 µM (active) |  | inactive |  | inactive |  |  |  | 54.5 µM (active) | inactive | 7.5 µM (active) and 6.86 µM (active) |  |  |  | 
CCOC(C)(C)C | inactive | inactive |  | inactive | inactive |  | inactive | inactive | inactive | inactive | inactive | inactive | inactive | inactive | inactive |  |  |  | 
CCOC(=O)c1c(C)n(C)c2ccc(O)cc12 | inactive | inactive |  | inactive | inactive |  | inactive |  | inactive |  |  |  | inactive | inactive |  |  |  | inactive | inactive
CN(C(=O)c1c(O)c2ccccc2n(C)c1=O)c1ccccc1 | inactive | inactive |  | inactive | inactive | inactive | inactive |  | inactive |  |  |  | inactive | inactive | inactive |  |  |  | 
